# Bioassay records: PubChem, National Center for Advancing Translational Sciences (NCATS)
# HP1b chromo inh – HP1-beta chromodomain-methylated histone interaction inhibition. AlphaScreen HP1-beta / biotin-H3K9me3 peptide binding. Potency, µM (doses to about 114 µM), for inactives: at the top dose activity change, negative = inhibition, hits mostly inhibitors. hit rate 0.56% among 390,000. AID 540317; further: nearly all actives have a fitted effect of over 70% in size
#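 AlphaScreen: HP1-beta (50 nM) preformed 30 min with biotin-H3(1-18)K9me3 peptide (50 nM) in PBS pH 7.4, 0.01% Tween-20. Compound added for 30 min at RT, then streptavidin donor/nickel chelate acceptor beads (10 ug/mL) for 30 min.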
# L3MBTL1 inh – L3MBTL1 (human) inhibition; AID 485360; Q9Y468; hit rate 0.66% among 230,000; Potency, µM (titrated, usually from 57.1 µM), for the others: at the highest dose activity, negative = inhibition, actives largely listed as inhibitors; AlphaScreen L3MBTL1–H3K9me1 peptide binding; further: on the % scale 0 is the no-effect control and ±100 the full control effect; nearly all actives have a fitted effect of over 60% in size
# Target sequence (Q9Y468 whole entry, looked up): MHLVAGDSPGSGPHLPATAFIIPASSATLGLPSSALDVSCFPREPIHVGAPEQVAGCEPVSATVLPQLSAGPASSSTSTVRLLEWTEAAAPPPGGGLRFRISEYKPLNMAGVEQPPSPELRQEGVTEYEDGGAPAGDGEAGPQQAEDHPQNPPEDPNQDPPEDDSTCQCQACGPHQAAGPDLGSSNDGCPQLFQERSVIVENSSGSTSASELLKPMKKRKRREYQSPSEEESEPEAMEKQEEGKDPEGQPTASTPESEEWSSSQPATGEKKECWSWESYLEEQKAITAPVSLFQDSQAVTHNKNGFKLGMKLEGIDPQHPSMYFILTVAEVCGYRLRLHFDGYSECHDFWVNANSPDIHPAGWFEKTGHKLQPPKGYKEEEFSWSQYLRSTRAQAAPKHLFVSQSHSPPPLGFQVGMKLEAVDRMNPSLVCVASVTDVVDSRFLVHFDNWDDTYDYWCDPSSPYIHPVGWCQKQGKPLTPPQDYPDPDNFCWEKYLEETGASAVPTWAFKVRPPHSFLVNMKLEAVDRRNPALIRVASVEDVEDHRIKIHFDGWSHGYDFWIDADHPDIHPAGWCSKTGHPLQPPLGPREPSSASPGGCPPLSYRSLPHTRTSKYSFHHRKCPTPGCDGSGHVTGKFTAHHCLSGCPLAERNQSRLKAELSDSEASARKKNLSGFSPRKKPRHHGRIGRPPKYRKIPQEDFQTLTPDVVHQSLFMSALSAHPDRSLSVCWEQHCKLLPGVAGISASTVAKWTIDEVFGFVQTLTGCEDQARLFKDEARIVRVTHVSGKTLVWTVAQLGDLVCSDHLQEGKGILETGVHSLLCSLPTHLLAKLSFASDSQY
#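 Read-out is AlphaScreen signal from streptavidin donor and nickel chelate acceptor beads (10 ug/mL final each) bridging L3MBTL1 (50 nM) and biotinylated K9-monomethylated H3(1-15) peptide (75 nM), after 30 min compound exposure at room temperature.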
# JMJD2A Tudor inh – JMJD2A Tudor domain (human) inhibition; AlphaScreen JMJD2A-Tudor / H3K4me3 peptide binding; Potency, µM (top dose mostly 114 µM), inactives show at the top dose activity change, negative = inhibition, most hits filed as inhibitors; AID 504339; hit rate 4.4% among 390,000; further: on the % scale 0 is the no-effect control and ±100 the full control effect; nearly all actives have a fitted effect of over 50% in size
# BAZ2B inh – inhibitors of human BAZ2B bromodomain | Potency, µM (series often up to 114 µM), without a hit: top-dose activity change, negative = inhibition, usual class: inhibitors | AlphaScreen BAZ2B-H3K14Ac peptide displacement | Q9UIF8 | AID 504333 | hit rate 4.4% among 360,000; further: on the % scale 0 is the no-effect control and ±100 the full control effect; nearly all actives have a fitted effect of over 60% in size
#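 Compounds, titrated to a top concentration of 110 uM, were incubated 30 min at room temperature with preformed BAZ2B/acetyl-K14 H3 peptide complex (50 nM each). Proximity signal was measured by AlphaScreen after 20 min with beads.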
# G9a block – G9a (human) methyltransferase inhibition; Q96KQ7; G9a H3K9 monomethylation, AlphaScreen, 2 h; Potency, µM (titrated, usually from 102 µM), inactives show top-dose activity, negative = inhibition, most hits filed as inhibitors; hit rate 8.8% among 350,000; AID 504332; further: on the % scale 0 is the no-effect control and ±100 the full control effect; nearly all actives have a fitted effect of over 75% in size
#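 Quantitative HTS format: methyltransferase activity on a biotin-tagged H3K9 peptide is measured by AlphaScreen, using a rabbit anti-monomethyl-H3K9 antibody with streptavidin donor and anti-IgG acceptor beads. Final levels are 20 nM enzyme, 500 nM peptide, 20 uM SAM; 2 h RT.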
# Numbers without * were called inactive; ? = inconclusive; . = not tested or not shown; [ ] = another dose, or the depositor's remark. In the library only some 11% were active in any assay of this set; here they are far more common. The call rests on the fitted dose curve; in most records, active means well fitted inhibition curve with a large enough effect; inconclusive means small, poorly fitted or top-dose-only effect; inactive means no such curve, though single readings can be large or run the other way. Potency means the concentration at half of the fitted maximal effect.
SMILES,HP1b chromo inh,L3MBTL1 inh,JMJD2A Tudor inh,BAZ2B inh,G9a block
N#Cc1nc(Nc2cccc(F)c2)nc(NC2CCCC2)n1,.,.,0.7%,.,.
COc1ccccc1NS(=O)(=O)c1cccc(-n2c(O)c(C=Nc3ccccc3C(=O)O)c3ccccc3c2=O)c1,?,-19.9%,56.2µM*,39.8µM*,44.7µM*
CCCN(c1ccccc1F)S(=O)(=O)c1ccc2c(c1)C(C)(C)C(=O)N2C,-0.1%,.,-13.6%,-6.2%,5.6%[59 µM]
COc1cc(C(=O)NCC(=O)OCC(=O)c2ccc[nH]2)cc(OC)c1OC,45.9%,-11.6%,-8.6%,-0.1%,-1.4%[59 µM]
O=C(/C=C/c1ccco1)NC(=S)Nc1cccc(-c2nc3ccccc3o2)c1,-17.6%,-13.0%,50.1µM*,44.7µM*,?
Cc1ccc(S(=O)(=O)Cc2nc(-c3ccc(C(=O)NCc4ccccc4F)cc3)oc2C)cc1,22.3%,.,-11.7%,?,-47.9%[59 µM]
Cc1nc(C)c(-c2csc(NCc3ccco3)n2)s1,-18.4%,.,?,50.1µM*,?
COc1ccccc1NC(=S)NCc1ccc(S(N)(=O)=O)cc1,16.5%,7.0%,0.0%,6.6%,?
O=C(O)C1=C(C(=O)O)C2C=CC1C2,-10.7%[57 µM],.,89.1µM*,.,.
COC(=O)c1c(-c2ccc(Cl)cc2)noc1N1CCN(c2cccc(OC)c2)CC1,18.6%[57 µM],.,-8.8%,1.4%,11.5%[59 µM]
CCOC(=O)C(CC(=O)O)NCc1ccco1 (stereo not drawn),4.2%,7.9%,17.8µM*,-4.7%,39.8µM*
CC(N=Cc1cccc(O)c1O)c1ccccc1 (stereo not drawn),?,.,44.7µM*,50.1µM*,1.26µM*
CC1CCCCN1S(=O)(=O)c1cc2c(=O)nc3ccccn3c2cc1Cl (stereo not drawn),44.6%,.,-6.1%,3.3%,2.5%[59 µM]
CCOc1cc(CN2CCN(c3cccc(C(F)(F)F)c3)CC2)ccc1OC,?,.,8.91µM*,8.91µM*,22.4µM*
Cc1ccc(/C=C(\NC(=O)c2ccccc2)C(=O)N2CCCCC2)cc1,30.5%,2.0%,-15.9%,-24.5%,?
COc1ccc(OC)c(S(=O)(=O)N2CCCC(N3CCN(c4ccccc4)CC3)C2)c1 (stereo not drawn),13.6%,.,-23.6%,?,-15.7%
CC(C)OC(=O)C(CC(=O)O)NCc1ccccc1 (stereo not drawn),?,-2.3%,11.2µM*,-36.1%,?
COc1ccc(C2/C(=C(\O)c3ccc4c(c3)CC(C)O4)C(=O)C(=O)N2Cc2cccnc2)c(OC)c1 (stereo not drawn),12.6%,.,-20.5%,-13.5%,70.8µM*
Cc1cc2nc(C)c(=O)n(C)c2cc1C,9.8%,-2.9%,35.5µM*,3.6%,7.1%[59 µM]
CCCSc1cc(NCCOC(C)=O)c([N+](=O)[O-])c2nonc12,12.0%[57 µM],3.3%,-17.7%,-19.9%,-27.8%
CCOc1ccc(Nc2ccnc3cc(Cl)ccc23)cc1,25.6%,.,-17.4%,-9.3%,-0.2%
COc1ccc(Nc2ccc(Nc3ccc(OC)cc3)nn2)cc1,28.9%,-1.7%,-27.5%,9.5%,-0.5%
CCN1CCN(S(=O)(=O)c2ccc(Cl)c(C(=O)Nc3ccccc3N3CCCC3)c2)CC1,-17.6%,-1.1%,?,?,24.2%[0.501 µM]
CC(C)Oc1ccc(C(=O)N(Cc2ccc(N(C)C)cc2)Cc2ccco2)cc1,?,.,25.1µM*,12.6µM*,11.2µM*
CCC(C)n1c(-c2cccc(S(=O)(=O)N3CCOCC3)c2)n[nH]c1=S (stereo not drawn),46.9%,3.6%,5.62µM*,7.0%,3.16µM*
SMILES,HP1b chromo inh,L3MBTL1 inh,JMJD2A Tudor inh,BAZ2B inh,G9a block
Cc1ccc(OCC(=O)NC2=NCCS2)cc1,?,1.0%,-16.9%,-6.5%,.
Cc1ccc(NC(=O)CCn2c(=O)[nH]c3ccsc3c2=O)cc1,36.3%,36.5%,-14.7%,-9.6%,1.7%
CCOc1ccccc1-n1c(=S)sc2c(=O)n(-c3ccc(C)cc3)c(=S)[nH]c21,-17.7%,.,?,-23.1%,10µM*
C=CCn1c(N)c(C(=O)NCCC2=CCCCC2)sc1=S,?,-16.3%,?,39.8µM*,?
COc1ccc(N2CCN(C3CCCN(S(=O)(=O)c4ccc(C)cc4C)C3)CC2)cc1 (stereo not drawn),?,.,31.6µM*,25.1µM*,35.5µM*
CCCc1cc(=O)[nH]c(SCC(=O)N2c3ccccc3CC2C)n1 (stereo not drawn),26.1%,4.5%,-5.1%,.,.
OC(CN1CCCCC1)Cn1c2ccccc2c2ccccc21 (stereo not drawn),43.5%,.,5.7%,15.1%,31.3%
CN(C)c1ccc(/C=C(/NC(=O)c2ccccc2)C(=O)N/N=C/c2ccc([N+](=O)[O-])c(O)c2)cc1,?,31.6µM*,44.7µM*,17.8µM*,?
COc1ccc(-c2cc(C(=O)OCc3ccccn3)c3ccccc3n2)cc1,204.6%,.,20µM*,?,?
CC(C)[C@H](NC(=O)c1ccccc1F)C(=O)NCc1ccc(S(N)(=O)=O)cc1,28.5%,.,5.6%,6.9%,14.6%
O=C(NNC1CC(=O)N(c2ccc(F)cc2)C1=O)c1cccnc1 (stereo not drawn),38.5%,.,6.5%,-10.8%,12.6µM*
COc1ccccc1NC(=O)CN1CCN(c2ccccc2OC)CC1,34.4%,-11.4%,-20.0%,-17.3%,-32.4%
COc1ccc(NC(=S)Nc2cccc(Cl)c2)cc1OC,3.6%,-12.6%,-0.3%,-25.2%,50.1µM*
COc1cccc(CNC(=O)CSc2ncc3c(n2)-c2cc(Cl)ccc2N(C)S3(=O)=O)c1,21.0%,.,-7.1%,-1.5%,-2.4%[59 µM]
COc1ccccc1C(=O)Nc1ccc2nc(SCC(=O)N3CCCC3)sc2c1,28.5%,.,-14.2%,3.8%,7.9%[59 µM]
CCCCN1C(=O)C(=Nc2cccc3cnccc23)c2ccccc21,?,-2.4%,?,28.2µM*,44.7µM*
Cc1ccc(C2(C)NC(=O)N(CC(=O)Nc3ccc(Cl)c(S(=O)(=O)N4CCCCC4)c3)C2=O)cc1 (stereo not drawn),16.3%,-8.9%,-26.9%,-2.1%,39.8µM*
CC(C)CN1CCc2nc(N3CCN(C)CC3)ncc2C1,42.5%,.,-29.8%,?,-2.8%[12.7 µM]
CCCC(C)c1nnc(NC(=O)c2cc(C(=O)OC)cc([N+](=O)[O-])c2)s1 (stereo not drawn),-59.1%,-1.6%,?,-6.4%,8.91µM*
CC(C)Sc1ncc(Cl)c(C(=O)Nc2ccc(S(=O)(=O)N3CCCCC3)cc2)n1,15.3%,.,-26.4%,-18.0%,-4.5%[59 µM]
CCc1ccc(C(=O)c2cn(CC(=O)Nc3ccc4c(c3)OCO4)c3ccc(OC)cc3c2=O)cc1,-10.1%,.,8.91µM*,79.4µM*,14.1µM*
COc1ccc(Cl)cc1NC(=S)N1CCN(c2ccccn2)CC1,15.0%,1.3%,-10.2%,3.6%,?
c1ccc(-c2cn3nc4c(nc3n2)CCCC4)cc1,67.4%,.,17.2%,6.4%,50.1µM*
Cc1ccc(Oc2nc3c(c(=O)n(Cc4ccccc4)c(=O)n3C)n2C)cc1C,0.0%,.,-31.3%,?,?
COc1ccc(C(=O)N2CCN(Cc3ccccc3[N+](=O)[O-])CC2)cc1,?,1.3%,22.4µM*,50.1µM*,15.8µM*
SMILES,HP1b chromo inh,L3MBTL1 inh,JMJD2A Tudor inh,BAZ2B inh,G9a block
Cc1ccc(-c2nc3sccn3c2Nc2ccccc2C)cc1,?,.,44.7µM*,7.08µM*,12.6µM*
CCOc1ccc(NC(=O)c2oc3ccccc3c2NC(=O)Cc2cccs2)cc1,38.6%,.,-10.3%,-7.9%,-0.5%[59 µM]
CCn1c(-c2ccc([N+](=O)[O-])cc2)n[nH]c1=S,22.5%,-0.7%,3.55µM*,-29.8%,3.98µM*
S=C1Cc2ccccc2N1,?,-9.5%,79.4µM*,-35.5%,4.47µM*
COc1ccccc1C(=O)COC(=O)c1cc([N+](=O)[O-])ccc1N1CCOCC1,-6.7%,-18.1%,-34.2%,-23.3%,?
Cc1ccc(N=c2c([N+](=O)[O-])nn(-c3ccc4c(c3)OCCO4)n2O)c(Cl)c1,.,-6.7%,.,-27.2%,44.7µM*
